Compound activity from PubChem.
Sampled rows, rich in hits. Any-hit rate of the full collection: about 6.2%.
S2 tox: cell viability loss in ATXN counter-screen | S2 cells (HEK-293 line with an ATXN2-luciferase reporter) viability, CellTiter-Fluor protease fluorescence, 24 h | Potency, µM (doses to about 56.7 µM), usual class: cytotoxic | 400,000 tested, 0.49% active | AID 651635; also: nearly all actives have a fitted effect of over 40% in size
HT1080-NT tox: kills 2HG-producing HT-1080-NT fibrosarcoma cells; HT-1080-NT fibrosarcoma viability, CellTiter-Glo ATP luminescence, 48 h; Potency, µM (top dose mostly 46.1 µM), for the others: top-dose activity, negative = less viability, actives largely listed as cytotoxic; 360,000 tested, 1.6% active; AID 686970;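 also: NT is the 2HG producing partner of a matched IDH1 knockdown line; 0% = DMSO-treated cells and -100% = media-only wells without cells; nearly all actives have a fitted effect of over 55% in size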
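Toxicity toward the 2HG-producing NT line was scored as %Activity, normalised to DMSO and no-cell wells, from CellTiter-Glo luminescence after 48 hours' treatment.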
KB-3-1 tox: KB-3-1 parental cell cytotoxicity; KB-3-1 viability, CellTiter-Glo ATP luminescence, 72 h; Potency, µM (top dose mostly 46.1 µM), usual class: cytotoxic; 400,000 tested, 1.4% active; also: % is scaled to controls: 0 for no effect and ±100 for the full control effect; nearly all actives have a fitted effect of over 60% in size
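Viability of parental KB-3-1 cells, measured by CellTiter-Glo luminescence, followed a 72 h incubation at 37 °C with pinned compounds in phenol-red-free DMEM containing 10% FBS.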
HT1080 IDH1KD tx: toxicity to HT-1080 IDH1 knockdown cells (counter line). HT-1080 IDH1 knockdown viability, ATP luminescence, 48 h. 360,000 tested, 2% active. Potency, µM (doses to about 46.1 µM), without a hit: at the top dose activity, negative = toxicity, actives largely listed as cytotoxic;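 also: 0% = DMSO wells and -100% = cell-free medium wells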
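IDH1KD HT-1080 cells, 750/well, RPMI + 5% FBS; compound pinned after 2 h settling; 48 h, 37 °C; CellTiter-Glo luminescence; % activity normalised to DMSO and no-cell wells; curves fitted, classed by r2 and efficacy.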
KB-V1 cytotox: kills drug-selected multidrug resistant KB-V1 cells; Potency, µM (highest dose often 46.1 µM), usual class: cytotoxic; KB-V1 MDR cells viability, CellTiter-Glo, 72 h; 400,000 tested, 3.4% active; also: % is scaled to controls: 0 for no effect and ±100 for the full control effect; nearly all actives have a fitted effect of over 60% in size
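Compound-treated KB-V1 multidrug-resistant cells, 72 h, 37 degrees C; viability by CellTiter-Glo. Fitted qHTS curves give the values.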
ATXN2 expr inh: reduces ATXN2 reporter expression in HEK-293 cells | HEK-293 ATXN2-luciferase reporter, luminescence, 24 h | Potency, µM (doses to about 57 µM), inactives show at the top dose activity change, negative = inhibition, hits mostly inhibitors | 360,000 tested, 0.72% active; also: % is scaled to controls: 0 for no effect and ±100 for the full control effect; nearly all actives have a fitted effect of over 55% in size
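qHTS (up to 57 uM final) was run with 24 h compound exposure of reporter cells at 37 °C. Each well was multiplexed: SteadyGlo luminescence measured ATXN2-luciferase expression after a fluorogenic Gly-Phe-AFC viability readout (25 uM final).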
Starred values were filed as active, the others as inactive; i = inactive; ? = inconclusive; · = no result shown; ! = not active in a repeat; [ ] = another dose, or the depositor's remark. Calls follow the shape of the dose curve; as a rule, active = well fitted curve in the direction sought with a large enough effect; inconclusive = small, poorly fitted or top-dose-only effect, or another doubt; inactive = no such curve, though single readings can be large; an effect the other way counts as inactive or inconclusive. Potency is read from the fitted curve at half-maximal effect.

SMILES	S2 tox	HT1080-NT tox	KB-3-1 tox	HT1080 IDH1KD tx	KB-V1 cytotox	ATXN2 expr inh
Cc1cc(/C=C(\C#N)c2nc3ccccc3[nH]2)c(C)n1C	?	7%	?	0%	5.2µM*	10%
Clc1ccc(CNc2ncnc3nc[nH]c23)cc1	·	·	i	·	i	·
N#CCc1ccc(OCCCN2CCC(C(O)(c3ccccc3)c3ccccc3)CC2)cc1	?	21µM*	?	?	18µM*	0%
COc1ccc(CCNC(=O)CN(c2ccc(C)cc2)S(=O)(=O)c2ccc(OC)cc2)cc1	i	·	i	·	i	-18%
CCCCOc1ncnc2c1[nH]c1ccccc12	i	-18%	?	15µM*	i	-8%
CN1CCN(S(=O)(=O)c2cccc(C(=O)N(C)Cc3cccs3)c2)CC1	i	1%	i	3%	i	-10%
CCOC(=O)c1c(C)[nH]c(C2=NNC(=Nc3ccccc3OC)SC2)c1C	?	?	18µM*	?	?	41%
O=[N+]([O-])c1nc2ccccc2[nH]1	i	22%	?	9%	18µM*	12%
Cc1nn(-c2ccccc2)c(C)c1C(=O)NCc1cccs1	i	7%	i	14%	i	9%
Cc1ccc(-c2cn3c4c(=O)n(C)c(=O)n(C)c4nc3n2-c2cccc(Cl)c2)cc1	i	·	i	·	?	16%
COc1ccc(-n2nc3c(N4CCCC(C(=O)NCc5ccc(C)cc5)C4)nnc(C)c3c2C)cc1 (centres undefined)	·	·	i	·	i	?
N#CCCN(Cc1ccccc1)C(=S)NC(=O)c1ccccc1	i	1.3µM*	i	1.1µM*	?	-15%
Cc1ccc(N(CC(=O)Nc2cc(C)cc(C)c2)S(=O)(=O)c2c(C)noc2C)cc1	i	18µM*	?	?	?	?
CCOc1ccc(S(=O)(=O)NCc2cccnc2)cc1NC(=O)c1ccccc1F	i	-1%	18µM*	-24%	?	-33%
O=S(=O)(Nc1ccc(O)c2ccccc12)c1cccs1	?	26µM*	?	21µM*	?	?
CCCCNC(=O)c1cc(-c2ccc(OC)cc2)on1	i	-21%	i	0%	i	15%
O=S(=O)(Nc1ccc(-c2ccc(N3CCCC3)nn2)cc1)c1cccc(C(F)(F)F)c1	i	·	i	·	i	-2%
CCc1ccc(CNCc2c(C(=O)O)n(Cc3ccc(C)cc3)c3cc(C)ccc23)cc1	·	·	18µM*	·	i	-10%
CCN(CC)S(=O)(=O)c1cccc(C(=O)Nc2nc3cc4c(cc3s2)OCCO4)c1	?	11µM*	?	?	4.6µM*	?
CC(C)(C)OC(=O)CN(Cc1ccc(Cl)cc1)Cc1ccc([N+](=O)[O-])s1	·	·	·	·	·	-19%
O=C(COc1ccc2oc3c(c2c1)CCCC3)Nc1ccc(Br)cc1	i	·	i	·	?	-7%
CN(CC(=O)Nc1ccccc1Cl)S(=O)(=O)c1ccc(C(=O)N2CCOCC2)s1	i	·	i	·	i	1%
Cc1ccc(CN2C3=NCCCN3c3ccccc32)cc1	i	-10%	?	-30%	i	-19%
CCOC(=O)N1CCC(c2cc(=O)n3[nH]c(C)c(-c4ccc(F)cc4)c3n2)CC1	i	-21%	?	?	i	32µM*
Cn1cnnc1Sc1ccc(CN2CCOc3ccc(C4=Cc5ccccc5CC4)cc3C2)o1	i	·	·	·	·	·
SMILES	S2 tox	HT1080-NT tox	KB-3-1 tox	HT1080 IDH1KD tx	KB-V1 cytotox	ATXN2 expr inh
CC(=O)c1ccc(OCC(O)Cn2nnc3ccccc32)cc1 (centres undefined)	i	-26%	i	7%[9.24 µM]	i	38%
O=C(NCCc1nnc2n1CCN(Cc1ccc(F)cc1)CC2)c1ccco1	i	·	·	·	·	·
CCn1c(CCNC(=O)c2ccc(OC)c(OC)c2)nc2ccccc21	i	9%	i	3%	3.7µM*	-11%
COc1ccc(/C=C\C(=O)O[C@@H]2C(O)C(O[C@@H]3OC(C)[C@H](O[C@@H]4OCC(O[C@H]5O[C@H](CO)[C@@H](O)C(O)C5O)C(O)C4O)C(O)C3O)[C@H](OC(=O)[C@]34CCC(C)(C)C[C@@H]3C3=CCC5[C@@]6(C)CC(O)C(O[C@@H]7OC(CO)C(O)[C@H](O)[C@H]7O)[C@@](C)(C(=O)O)C6CC[C@@]5(C)[C@]3(CO)CC4)O[C@H]2C)cc1 (some centres undefined)	11µM*	?	i	21µM*	i	7.1µM*
O=C(CSc1ncccc1-c1nc2ccccc2[nH]1)N1CCCCC1	i	4%	i	4%	5.2µM*	35%
CCc1nc2cccnc2n1-c1ccc(CC(=O)O)cc1	i	10%	i	12%	i	-2%
COc1ccc(C2=Nn3c([n+](C)c4ccccc43)SC2)cc1	?	?	2.6µM*	?	i	·
Brc1cccc(-c2nnc3sc(CN4CCC5(CC4)OCCO5)cn23)c1	i	3%	i	1%	21µM*	-8%
OC(c1cccc(CN2CCCCC2)c1)c1ncc(-c2cccc(C(F)(F)F)c2)[nH]1 (centres undefined)	i	21µM*	i	?	i	-10%
COc1ccc2nc(SCC(=O)N3CCCCC3)c(C#N)cc2c1	i	-2%	i	-1%	i	38%
CC(C)n1c(SCC(=O)Nc2ccc(F)cc2)nc2c(oc3ccccc32)c1=O	i	·	i	·	i	13%
CCCC(O)(c1ccc(OC)cc1)C(CN1CCOCC1)c1ccc(Cl)cc1 (centres undefined)	i	?	?	?	?	·
COc1cc(NC(=O)CN(C)C2CCCCC2)c(C)cc1[N+](=O)[O-]	i	3%	i	22%	4.1µM*	2%
Cc1[nH]c2ccccc2c1/C=C/c1cc[n+](C)cc1	i	-23%	10µM*	-7%	i	-15%
COC(=O)c1ccc2nc(-c3ccco3)c(Cc3ccc(OC)cc3C)n2c1	?	?	i	16µM*	i	-5%
O=C(COc1ccc(Oc2ccccc2)cc1)NCc1cn2ccccc2n1	?	2.6µM*	15µM*	3.3µM*	?	-16%
O=C(O)CN1C2=NCCCN2c2ccccc21	i	19%	i	19%	i	-17%
